The results in this text go back to PubChem BioAssay.

Calls of active or inactive are those of the source. Unless noted, no rule for the calls is given here.

Assay [1] in a line: compounds binding Alexa647 anti-His antibody – biochemical, small-molecule microarray, 635 nm fluorescence, artefact control for SMM control protein annotation, primary screen (AID 1128).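 Also: score merges feature fluorescence with signal-to-noise for each printed compound spot.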 The note with it: higher = more signal.
Assay [2] deals with Human papillomavirus type 1a E7 protein (residues 1-88). As to the kind of experiment: HPV1a E7 small-molecule binders, primary screen, biochemical, small-molecule microarray, residues 1-88, 635 nm (AID 1129). Conditions: small-molecule microarray binding, fluorescence 635 nm; higher = more signal.
Assay [3] has as its target Focal adhesion kinase 1 (Homo sapiens) (UniProt Q05397). As to the kind of experiment: PTK2 protein binding on printed compound slides – biochemical, small-molecule microarray, 635/667 nm fluorescence, BSA, DTT, primary screen (AID 1130).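 Also: composite of spot emission at 667 nm and signal to noise over triplicate slides.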 Conditions: 635 nm fluorescence, higher = more signal.
For assay [4], the system named is Fibrinogen (Alexa647-labelled). Put plainly: Alexa647-fibrinogen binding to printed small molecules – biochemical, small-molecule microarray, 635/667 nm fluorescence, artefact control for SMM control-protein annotation, profiling panel (AID 1131).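 Also: z-score merges 667 nm fluorescence with per-spot signal-to-noise over triplicate slides.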 Conditions: fibrinogen-A647 binding fluorescence, higher = more signal.
For assay [5], the target named is Follistatin (Homo sapiens) (UniProt P19883). Put plainly: FST protein binding to printed compounds – biochemical, small-molecule microarray, 635/667 nm fluorescence, primary screen (AID 1132). Conditions: 635 nm fluorescence, higher = more signal.
In assay [6] the target is Fibroblast growth factor 2 (Homo sapiens) (UniProt P09038). Put plainly: basic fibroblast growth factor binding to printed compounds – biochemical, small-molecule microarray, 635/667 nm fluorescence, primary screen (AID 1133). Conditions: FGF2, fluorescence 635/667, higher = more signal.
Assay [7] is described as follows: JC-1 mitochondrial potential readout, lung cancer cells – cell-based, A549, JC-1 fluorescence, basal, 24 h, 100 nL, profiling panel (AID 1138).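 Also: A549 lung adenocarcinoma cells under basal conditions with no added stimulus; test concentration not given here.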 The note with it: higher = more signal.
The test system of assay [8] is Lefty1. As to the kind of experiment: Lefty1 protein binding to printed compounds – biochemical, small-molecule microarray, 635/667 nm fluorescence, primary screen (AID 1139). Conditions: fluorescence 635/667, higher = more signal.
Assay [9] concerns wheat germ agglutinin (Triticum aestivum), Alexa647-labelled. As to the kind of experiment: Alexa647-WGA lectin binding to printed small molecules – biochemical, small-molecule microarray, 635/667 nm fluorescence, artefact control for SMM control-protein annotation, profiling panel (AID 1140).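 Also: score merges 667 nm feature emission with signal to noise over triplicate slides.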 Conditions: WGA-A647 binding, 635 nm fluorescence, higher = more signal.
The target in assay [10] is Luciferin 4-monooxygenase (Photinus pyralis) (UniProt P08659). Put plainly: inhibition of purified Photinus pyralis luciferase – biochemical, luminescence, purified enzyme, 2006 set, primary screen (AID 1141).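 Also: cell-free assay with purified firefly luciferase at 100 ng per well in PBS; test concentration not given here.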 Conditions: purified firefly luciferase, SteadyGlo luminescence, 30 min; higher = more signal, called active from +8 up or from −8 down.
The subject of assay [11] is Wnt5a (protein binding on small-molecule microarray). As to the kind of experiment: small molecules binding Wnt5a protein – biophysical, small-molecule microarray, 635/667 nm fluorescence, primary screen (AID 1142).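 Also: fluorescence read at 667 nm with signal to noise per printed feature.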 Conditions: 635 nm fluorescence, higher = more signal.
The nature of assay [12]: ATP-based viability of Huh7 replicon cells – cell-based, CellTiter-Glo luminescence, basal, 48 h, cytotoxicity control for HCV replication inhibitor project, primary screen (AID 1143).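 Also: Huh7 hepatoma cells carrying a hepatitis C replication reporter with no stimulus; test concentration not given here.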 Conditions: higher = more signal, called active from +8 up or from −8 down. (In general: Replicon systems follow genome replication, usually without infectious particles.)
Assay [13] is described as follows: Pseudomonas biofilm growth suppression – PAO1 strain, BacTiter-Glo luminescence, LB-PBS, primary screen (AID 1144). Conditions: P. aeruginosa PAO1 biofilm, 12 h, higher = more signal.
Assay [14] can be described thus: basal CRE-LacZ reporter activity in PC12 – cell-based, unstimulated, primary screen (AID 1145). Conditions: no forskolin, luminescence, 4.5 h, higher = more signal, called active from +8 up or from −8 down.
The nature of assay [15]: forskolin-driven CRE-LacZ activity in PC12 – cell-based, CRE-LacZ reporter, forskolin-stimulated, primary screen (AID 1146).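 Also: PC12 cells with 6xCRE LacZ reporter stimulated by forskolin 10 µM; beta-galactosidase reporter signal reflecting CREB driven transcription.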 Conditions: luminescence, 4.5 h, higher = more signal, called active from +8 up or from −8 down.
Assay [16] concerns the target Streptavidin (Streptomyces avidinii) (UniProt P22629). As to the kind of experiment: compounds binding control protein streptavidin – biophysical, small-molecule microarray, 635/667 nm fluorescence, artefact control for SMM compound annotation, primary screen (AID 1147).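 Also: signal reflects streptavidin binding to arrayed compounds as a control protein.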 The note with it: higher = more signal.
The nature of assay [17]: probe aInhba binding on compound microarray – biochemical, small-molecule microarray, 635/667 nm fluorescence, primary screen (AID 1148).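 Also: score merges 667nm spot fluorescence with signal-to-noise for antibody binding to printed compounds.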 Conditions: higher = more signal.
Assay [18] has as its target Torsin-1A (Homo sapiens) (UniProt O14656). As to the kind of experiment: TOR1A wild-type binding on microarray – cell lysate, small-molecule microarray, lysate, 635/667 nm, primary screen (AID 1149). The note with it: COS7 hTOR1A-WT lysate, 635 nm fluorescence, higher = more signal.
Assay [19] has the same target. Put plainly: torsin A mutant lysate binding on microarrays – cell lysate, small-molecule microarray, COS7 lysate, 635/667 nm fluorescence, primary screen (AID 1150).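 Also: score pools 667 nm emission and signal to noise measuring lysate protein binding.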 The note with it: COS7 hTOR1A mutant lysate, 635 nm fluorescence, higher = more signal.
Assay [20] relates to Sonic hedgehog protein (Shh). Put plainly: Sonic hedgehog microarray binding compounds – biochemical, small-molecule microarray, 635/667 nm fluorescence, primary screen (AID 1151).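 Also: Shh protein binding to compounds spotted on small-molecule microarray slides; score combines spot fluorescence intensity with signal-to-noise across triplicate slides.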 The note with it: 635 nm fluorescence, higher = more signal.

Torsin-1A (Homo sapiens), sequence (O14656 whole entry, looked up): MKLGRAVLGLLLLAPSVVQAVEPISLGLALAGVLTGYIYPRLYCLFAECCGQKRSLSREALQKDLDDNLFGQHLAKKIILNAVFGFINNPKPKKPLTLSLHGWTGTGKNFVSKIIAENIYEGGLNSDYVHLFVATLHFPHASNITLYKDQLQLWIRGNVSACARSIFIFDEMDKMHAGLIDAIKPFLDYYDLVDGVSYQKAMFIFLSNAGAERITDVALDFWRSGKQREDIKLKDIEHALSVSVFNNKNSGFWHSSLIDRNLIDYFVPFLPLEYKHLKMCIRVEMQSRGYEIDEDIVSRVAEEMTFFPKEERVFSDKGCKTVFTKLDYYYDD
Fibroblast growth factor 2 (Homo sapiens), sequence (P09038 whole entry, looked up): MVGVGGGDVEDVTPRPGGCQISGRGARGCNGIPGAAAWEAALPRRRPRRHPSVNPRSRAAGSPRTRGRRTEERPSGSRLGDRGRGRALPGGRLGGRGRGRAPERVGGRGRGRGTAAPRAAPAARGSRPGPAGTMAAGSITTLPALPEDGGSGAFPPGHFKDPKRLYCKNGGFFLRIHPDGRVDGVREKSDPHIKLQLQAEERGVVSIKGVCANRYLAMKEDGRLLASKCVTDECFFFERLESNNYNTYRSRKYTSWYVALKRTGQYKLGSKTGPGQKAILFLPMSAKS
Luciferin 4-monooxygenase (Photinus pyralis), sequence (P08659 whole entry, looked up): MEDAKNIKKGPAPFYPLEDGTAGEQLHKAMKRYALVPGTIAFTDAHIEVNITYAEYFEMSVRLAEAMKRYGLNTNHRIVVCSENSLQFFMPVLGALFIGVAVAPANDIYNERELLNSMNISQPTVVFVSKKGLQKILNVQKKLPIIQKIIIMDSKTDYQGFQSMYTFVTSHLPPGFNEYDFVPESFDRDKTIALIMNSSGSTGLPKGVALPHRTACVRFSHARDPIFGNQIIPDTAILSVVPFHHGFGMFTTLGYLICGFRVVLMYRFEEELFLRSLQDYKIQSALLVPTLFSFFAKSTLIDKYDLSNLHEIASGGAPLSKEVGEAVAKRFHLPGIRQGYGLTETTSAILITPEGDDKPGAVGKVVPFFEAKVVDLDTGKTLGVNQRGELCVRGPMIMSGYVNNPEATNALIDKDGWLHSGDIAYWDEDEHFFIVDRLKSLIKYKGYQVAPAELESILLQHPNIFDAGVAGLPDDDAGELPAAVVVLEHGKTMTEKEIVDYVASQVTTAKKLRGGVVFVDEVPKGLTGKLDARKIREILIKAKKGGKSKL
Follistatin (Homo sapiens), sequence (P19883 whole entry, looked up): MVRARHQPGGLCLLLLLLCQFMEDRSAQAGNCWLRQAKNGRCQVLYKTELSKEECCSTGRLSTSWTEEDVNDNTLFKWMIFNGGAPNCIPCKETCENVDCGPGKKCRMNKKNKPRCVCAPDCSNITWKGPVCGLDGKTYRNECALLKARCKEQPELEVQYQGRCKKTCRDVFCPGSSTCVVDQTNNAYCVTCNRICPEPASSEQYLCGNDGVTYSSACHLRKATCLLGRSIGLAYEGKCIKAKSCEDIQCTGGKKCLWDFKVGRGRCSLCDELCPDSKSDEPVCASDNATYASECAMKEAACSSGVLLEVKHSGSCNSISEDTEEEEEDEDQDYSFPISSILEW
Streptavidin (Streptomyces avidinii), sequence (P22629 whole entry, looked up): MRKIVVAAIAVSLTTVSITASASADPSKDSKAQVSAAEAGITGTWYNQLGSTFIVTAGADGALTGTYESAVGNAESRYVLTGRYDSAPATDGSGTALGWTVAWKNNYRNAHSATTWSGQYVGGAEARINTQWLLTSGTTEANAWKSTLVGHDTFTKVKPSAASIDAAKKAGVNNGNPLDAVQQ
Focal adhesion kinase 1 (Homo sapiens), sequence (Q05397 whole entry, looked up): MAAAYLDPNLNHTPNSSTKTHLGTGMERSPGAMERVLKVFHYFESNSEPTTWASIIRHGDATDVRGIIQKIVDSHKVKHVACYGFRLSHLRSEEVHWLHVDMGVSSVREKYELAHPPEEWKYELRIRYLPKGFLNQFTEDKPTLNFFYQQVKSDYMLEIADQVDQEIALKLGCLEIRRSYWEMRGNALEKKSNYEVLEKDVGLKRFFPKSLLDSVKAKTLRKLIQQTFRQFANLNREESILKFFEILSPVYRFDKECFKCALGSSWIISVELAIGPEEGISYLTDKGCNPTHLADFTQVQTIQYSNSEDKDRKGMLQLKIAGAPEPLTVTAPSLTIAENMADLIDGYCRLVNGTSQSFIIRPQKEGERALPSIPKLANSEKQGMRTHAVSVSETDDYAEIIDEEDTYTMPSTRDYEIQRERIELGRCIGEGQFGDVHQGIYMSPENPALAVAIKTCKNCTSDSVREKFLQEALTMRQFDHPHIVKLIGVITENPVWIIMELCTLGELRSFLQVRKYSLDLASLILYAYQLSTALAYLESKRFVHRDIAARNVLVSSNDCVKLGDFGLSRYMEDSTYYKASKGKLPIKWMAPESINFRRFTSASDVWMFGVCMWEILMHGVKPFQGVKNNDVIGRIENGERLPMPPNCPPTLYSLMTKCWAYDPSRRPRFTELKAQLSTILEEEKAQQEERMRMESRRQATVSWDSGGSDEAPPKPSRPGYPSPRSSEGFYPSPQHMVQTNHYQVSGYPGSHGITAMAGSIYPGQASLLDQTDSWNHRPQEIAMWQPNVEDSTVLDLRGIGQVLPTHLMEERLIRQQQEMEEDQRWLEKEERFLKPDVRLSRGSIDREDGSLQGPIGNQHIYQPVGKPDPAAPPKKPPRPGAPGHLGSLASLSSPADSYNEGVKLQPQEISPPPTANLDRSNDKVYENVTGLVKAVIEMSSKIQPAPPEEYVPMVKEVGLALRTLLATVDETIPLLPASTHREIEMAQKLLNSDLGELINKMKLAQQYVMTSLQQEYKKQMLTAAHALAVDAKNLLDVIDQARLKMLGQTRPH

Take `O=C1C[C@]2(c3ccc([N+](=O)[O-])cc3)C(=O)N(Cc3ccccc3)c3cc(CO)ccc3[C@H]2N1CC12CC3CC(CC(C3)C1)C2`: the composite z-score was -1.43 in [1]; -0.835 in assay [2]; -0.536 in assay [3]; -1.28 in assay [4]; -1.06 in [5]; -0.653 in [6]. Further, the composite z-score in assay [8] is -1.17; in [9], -0.786; in assay [11] it was -0.186; in [16] it was -1.04; in [17], -0.325; in [18] it was -0.659. Moreover, the composite z-score in assay [19] is 0.263; in [20], -0.419. Besides, the z-score in assay [7] was -0.0834; in [10] it was -0.271 (inactive); in [12], 0.349 (inactive); in [13] it was 0.435 (inactive); in assay [14], -0.491 (inactive); in assay [15], 0.245 (inactive).

In the case of `CC1CC/C=C\[C@H]2OC34C=CCN(c5ccc6ccccc6c5)C(=O)[C@H]3N(C(CO)C(C)C)C(=O)[C@@H]4C2C(=O)O1` (stereo not given in full), the composite z-score is 1.22 in assay [1]; 0.29 in assay [2]; 1.33 in assay [3]; -1.01 in [4]; 0.136 in assay [5]; -0.282 in assay [6]. In addition, the composite z-score in [8] was 0.0964; in [9], 1.08; in assay [11], -0.257; in assay [16], -0.217; in [17], 0.0028; in assay [18], -1.06. The composite z-score in assay [19] was -0.477; in [20] it was 0.485. Besides, the z-score in assay [7] was 0.254; in [10] it was -0.776 (inactive); in [12], -0.0047 (inactive); in [13], 1.27 (inactive); in assay [14] it was -0.0939 (inactive); in assay [15], -0.714 (inactive).

As to `COc1ccc([Si](C)(C)[C@@H]2[C@@H](CCO)O[C@]3(C(=O)N(Cc4cccc(N5C(=O)c6ccccc6Oc6ccccc65)c4)c4ccccc43)[C@H]2C)cc1`, the composite z-score in assay [1] was 0.106; in [2], 0.502; in assay [3] it was 0.121; in [4] it was -0.0703; in [5], -0.672; in [6] it was -0.559. For the same molecule, the composite z-score in assay [8] was 0.135; in assay [9] it was 0.413; in [11] it was -0.193; in assay [16] it was -0.313; in assay [17], -0.251; in [18], -0.133. The composite z-score was -0.548 in assay [19] and -0.264 in [20]. Besides, the z-score in assay [7] was -0.368; in assay [10] it was -1.26 (inactive); in assay [12], -5.77 (inactive); in assay [13] it was -1.34 (inactive); in [14], 6.17 (inactive); in assay [15], 0.291 (inactive).

`COc1c(C)cc(-c2cc3c(c(-c4ccccc4)n2)[Si](C(C)C)(C(C)C)OC3)cc1C`: the composite z-score in [1] is 0.188; in assay [2], -0.892; in assay [3], -0.353; in [4], 0.363; in assay [5], 0.134; in assay [6] it was 0.514. Besides, the composite z-score in [8] was -0.135; in assay [9] it was 0.245; in [11] it was 0.0775; in [16], 0.657; in [17], -0.0313; in assay [18], 0.124. For the same molecule, the figures for the composite z-score in [19] and in assay [20] were -0.402 and 0.513, respectively. Further, the z-score is 0.439 in assay [7]; 0.411 (inactive) in assay [10]; 0.109 (inactive) in assay [12]; -0.661 (inactive) in [13]; -0.491 (inactive) in assay [14]; -0.478 (inactive) in [15].

Regarding `CC(C)CNC(=O)[C@@]1(c2ccc([N+](=O)[O-])cc2)CC(=O)N(C2CCCCC2)[C@@H]1c1ccc(CO)cc1I`, the composite z-score in [1] was -0.423; in [2] it was 0.676; in assay [3], 0.295; in [4], -0.106; in assay [5], -0.0906; in assay [6], 0.669. Besides, the composite z-score in [8] was -0.411; in assay [9] it was 1.15; in assay [11], -0.067; in assay [16], -0.018; in assay [17] it was 0.0633; in [18], -0.149. The composite z-score in [19] came to 0.0482; in assay [20], 0.425. In addition, the z-score is 1.86 in [7]; -0.712 (inactive) in assay [10]; -4.13 (inactive) in assay [12]; 0.363 (inactive) in assay [13]; 0.324 (inactive) in assay [14]; 1.65 (inactive) in assay [15].
